The values that follow come from the supplement of paper PMC5641865, “A screen for kinase inhibitors identifies antimicrobial imidazopyridine aminofurazans as specific inhibitors of the Listeria monocytogenes PASTA kinase PrkA” (The Journal of Biological Chemistry, 2017).

Several values for one entry are separate records, joined by “and”; a condition that tells them apart may be missing. Equal entries are not always repeated. ± gives the standard deviation of the averaged measurements.
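Further: End-point A600 read in BHI broth at 37 °C with 2% DMSO, inhibition computed as (1 − OD with compound plus ceftriaxone ÷ OD with ceftriaxone only) × 100.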

The test concerns Listeria monocytogenes 10403S. The test is described as follows: growth inhibition relative to ceftriaxone-alone control; higher = stronger potentiation of ceftriaxone growth inhibition. The conditions noted are these: 10 µM; ceftriaxone 1 ug/ml; 12 h.
Regarding `N#CC1(c2ccc(NC(=O)c3cccnc3NCc3ccncc3)cc2)CCCC1` [Apatinib (YN968D1)], the growth inhibition turned out to be 12.7 ± 6.2%.
To `C[C@@H]1CCN(C(=O)CC#N)C[C@@H]1N(C)c1ncnc2[nH]ccc12` belongs 11.4% and 15.6%.
Then `COc1ccc(-c2cc3c(N)ncnc3o2)cc1`, with -3.61 ± 1.9%; and `NC(=O)c1ccc(-c2nc(-c3ccccn3)c(-c3ccc4c(c3)OCO4)[nH]2)cc1`, with -0.443% and 16.4%; and `COc1ccc2cc(-c3c(-c4ccncc4)nc(-c4ccc([S+](C)[O-])cc4)n3C)ccc2c1` (stereo not drawn), with 12 ± 0.7%.
Take `COc1cc(Nc2ncc3c(C)nc(-c4cccc(C(F)(F)F)c4)n3n2)cc(OC)c1OC`: the growth inhibition is -2.03 ± 8.5%.
With `O=C1NC(=O)/C(=C/c2ccc3nccc(-c4ccncc4)c3c2)S1`, the growth inhibition was 19.4 ± 3.5%.
To `COc1cc2c(cc1Nc1nc(Nc3ccsc3C(N)=O)c3cc[nH]c3n1)N(C(=O)CN(C)C)CCC2` belongs -0.422 ± 3.1%.
Take `O=C(NC1CCNCC1)c1n[nH]cc1NC(=O)c1c(Cl)cccc1Cl`: the growth inhibition turned out to be 13.4 ± 5.9%.
Then `Nc1cc(C(F)(F)F)c(-c2cc(N3CCOCC3)nc(N3CCOCC3)n2)cn1`, with 47 ± 35%; and `COc1cccc(-c2c[nH]c3c(N/N=C/c4ccncc4)ncnc23)c1`, with -10.6 ± 14%.
Then `CCCN1CCC(c2ccc(Nc3nc(Nc4cc(F)ccc4C(N)=O)c4cc[nH]c4n3)c(OC)c2)CC1`, with -8.21 ± 4.5%; and `COc1cccc(-n2ncc3c(N/N=C/c4ccc(C(=O)NCCN(C)C)cc4)ncnc32)c1`, with 0.231 ± 2.8%.
Then `CC(C)c1ccc2c(c1)NC(=O)/C2=N/Nc1ccc(S(N)(=O)=O)cc1`, with -0.275 ± 0.88%.
With `CCN(CC)Cc1ccc(Nc2nccc(-c3cnn4ncccc34)n2)cc1`, the growth inhibition is -11.5 ± 14%.
Then `Fc1cc(-c2cccc3ncc(-c4cnn(C5CCNCC5)c4)nc23)cc(F)c1CN1CCOCC1`, with 82.1 ± 22%; and `COc1cc2c(Oc3ccc4[nH]c(C)cc4c3F)ncnc2cc1OCCCN1CCCC1` [Cediranib (AZD2171)], with 46 ± 7.5%; and `NS(=O)(=O)c1cccc(-c2cc3ccncc3cc2OCc2ccccc2)c1`, with 8.53 ± 3.9%.
Consider `COc1cc2c(N3CCN(C(=O)Nc4ccc(OC(C)C)cc4)CC3)ncnc2cc1OCCCN1CCCCC1` [Tandutinib (MLN518)], for which the growth inhibition was determined as 32.3 ± 18%.
To `CC(=O)Nc1cccc(-n2c(=O)n(C3CC3)c(=O)c3c(Nc4ccc(I)cc4F)n(C)c(=O)c(C)c32)c1` belongs 31.3 ± 12%.
With `COc1cc2c(Nc3ccc(NC(=O)c4ccccc4)cc3)ncnc2cc1OCCCN1CCOCC1`, the growth inhibition amounted to 24.9 ± 20%.
Regarding `Cc1ncc(-c2ccnc(Nc3ccc(S(C)(=O)=O)cc3)n2)n1C(C)C`, the growth inhibition is 97.4 ± 2.4%.
Then `Cc1cc(C(=O)NOCCO)c(Nc2ccc(I)cc2F)n(C)c1=O`, with 13.2 ± 5.6%; and `COC(=O)Nc1nc2cc(Oc3ccc(NC(=O)Nc4ccccc4)cc3)ccc2[nH]1`, with 8.77 ± 1.8%; and `COc1cc(/C=N/Nc2ncnc3c2cnn3C(C)C)ccc1O`, with -1.18 ± 2.2%.
In the case of `Cc1cn(-c2cc(NC(=O)c3ccc(C)c(Nc4nccc(-c5cccnc5)n4)c3)cc(C(F)(F)F)c2)cn1` [Nilotinib (AMN-107)], the growth inhibition came to 46.8 ± 3.8%.
Regarding `COC(=O)Nc1ccc(-c2nc(N3CCOCC3)c3cnn(C4CCN(Cc5cccnc5)CC4)c3n2)cc1`, the growth inhibition is 33.8 ± 29%.
Then `NS(=O)(=O)c1ccc(Nc2cc(-c3cccc(O)c3)n[nH]2)cc1`, with 10.9 ± 3.9%; and `COc1cccc(-n2ncc3c(N/N=C/c4cccc(F)c4)ncnc32)c1`, with 6.27 ± 6.8%; and `Cc1cccc(-c2[nH]c(C(C)(C)C)nc2-c2ccc3nccnc3c2)n1`, with 9.73 ± 13%.
For the molecule `Oc1ccc(-c2nc(-c3ccc(F)cc3)c(-c3ccncc3)[nH]2)cc1`, the growth inhibition worked out at 23.7 ± 32%.
For the molecule `O=C1NC(=O)C(N2CCc3ccccc32)=C1c1ccc(Cl)cc1`, the growth inhibition was found to be 14.5 ± 6%.
To `NC(=O)c1sc(-n2cnc3ccc(C(F)(F)F)cc32)cc1OCc1ccccc1Br` belongs -2.79 ± 1.9%; to `O=C(Nc1n[nH]c2cc(-c3ccc(F)cc3)ccc12)C1CC1`, -9.6 ± 16%.
Then `CCn1c(-c2nonc2N)nc2c(C#CCN)ncc(OCCCN)c21`, with -1.03 ± 0.6%.
`Fc1ccc(-c2cc(-c3c[nH]nc3-c3ccccn3)ccn2)cc1`: the growth inhibition is -6.8 ± 13%.
To `CC(C)(C)Cn1c(N)nc2ccc(-c3[nH]c(C(C)(C)C)nc3-c3ccc(F)cc3)nc21` belongs 97.5 ± 1.3%; to `COc1ccc(-c2cc3c(C)nc(N)nc3n([C@H]3CC[C@H](OCCO)CC3)c2=O)cn1`, 12.2 ± 9.5%.
